Sampled rows, rich in hits. Any-hit rate of the full collection: about 17%.
TDP1 cell CPT: growth inhibition of DT40 Tdp1-/-;hTDP1 cells with camptothecin (screen for TDP1 inhibitors); AID 686979; chicken DT40 Tdp1-/-;hTDP1 cells + 20 nM CPT, ATP luminescence, 48 h; Potency, µM (titrated, usually from 46.2 µM), usual class: inhibitors; actives 12% (n = 420,000); also: nearly all actives have a fitted effect of over 55% in size
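Cell growth measured by CellTiter-Glo luminescence after a minimum 48 h, 37 C compound exposure with 20 nM CPT in Tdp1-knockout DT40 cells stably expressing hTDP1, seeded 400/well; qHTS titration format.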
TDP1 cell noCPT: qHTS for Inhibitors of human tyrosyl-DNA phosphodiesterase 1 (TDP1): qHTS in cells in absence of CPT | DT40 Tdp1-/- hTDP1 cells, no CPT, ATP luminescence, 48 h | Potency, µM (top dose mostly 46.2 µM), usual class: inhibitors | actives 15% (n = 420,000); also: nearly all actives have a fitted effect of over 55% in size
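Readout: luminescence from CellTiter-Glo after 30 min in the dark at RT. Cells: DT40 Tdp1-/- with stable hTDP1, 400/well. Exposure: compounds alone, ≥48 hr, 37 °C.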
HT1080 IDH1KD tx: HT-1080 IDH1 knockdown cell toxicity (counter line) | AID 686971 | Potency, µM (series often up to 46.1 µM), hits mostly cytotoxic | actives 2% (n = 360,000) | HT-1080 IDH1 knockdown viability, ATP luminescence, 48 h
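HT-1080-IDH1KD cells (IDH1 knocked down), 750/well in RPMI with 5% FBS, treated with compound 48 h at 37 degrees C. Viability by CellTiter-Glo luminescence, normalised to DMSO and no-cell wells; concentration-response curves classed.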
TGFb SMAD3 inh: inhibitors of TGF-b signaling. actives 1.2% (n = 410,000). HepG2 CAGA-GFP TGF-b/SMAD3 reporter, GFP fluorescence, 18 h; TGF-beta stimulated, 500 pg/mL final. Potency, µM (series often up to 46.1 µM), hits mostly inhibitors. AID 588855; also: nearly all actives have a fitted effect of over 65% in size
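First, reporter cells (HEPG2 CAGA-GFP) rested 2 h at 37 degrees C. Next, compounds were pinned in and TGF-beta added to 500 pg/mL final. After 18 h, GFP was imaged per cell and summed per well.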
HT1080-NT tox: kills 2HG-producing HT-1080-NT fibrosarcoma cells; Potency, µM (series often up to 46.1 µM), usual class: cytotoxic; actives 1.6% (n = 360,000); HT-1080-NT fibrosarcoma viability, CellTiter-Glo ATP luminescence, 48 h;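 also: NT is the 2HG producing partner of a matched IDH1 knockdown line; nearly all actives have a fitted effect of over 55% in size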
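Fibrosarcoma NT cells, 750 per well in 5% FBS RPMI, were exposed to compound for 48 hours. Viability: CellTiter-Glo luminescence.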
HepG2 tox: HepG2 cytotoxicity, counter-screen for TGF-b inhibitors; HepG2 CAGA-GFP viability, ATP luminescence, 18 h; Potency, µM (doses to about 46.1 µM), most hits filed as cytotoxic; actives 0.76% (n = 410,000); AID 588856
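CellTiter-Glo luminescence gave cytotoxicity after 18 hours at 37 degrees C. The cells were HepG2 CAGA-GFP in 1% FBS DMEM, stimulated with 500 pg/mL TGF-beta after compound addition. %Activity was normalised to no-cell wells (complete cell-killing) and DMSO (no toxicity), and curves were fitted and classified.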
Of the large screens only hits and unclear results are named; the others gave an inactive call; ! = not confirmed by another sample. Calls follow the shape of the dose curve; as a rule, active = well fitted curve in the direction sought with a large enough effect; inconclusive = small, poorly fitted or top-dose-only effect, or another doubt; inactive = no such curve, though single readings can be large; an effect the other way counts as inactive or inconclusive.

Nc1oc2ccccc2c(=O)c1-c1ccc2c(c1)OCO2	TDP1 cell CPT 18µM, TDP1 cell noCPT inconclusive
COc1ccc(C(=O)N2CCN(C(=O)c3cc(OC)c(OC)c(OC)c3)CC2)cc1	none
COc1ccccc1N(C)S(=O)(=O)c1ccc(C(=O)Nc2ccncc2)cc1	TDP1 cell CPT inconclusive, TDP1 cell noCPT 18µM
CC(=O)C(Sc1nccc(-c2cccs2)n1)C(C)=O	TDP1 cell CPT inconclusive, TDP1 cell noCPT 18µM
CC(=O)c1c(C)[nH]c(C(=O)OCC(=O)c2ccc(C)s2)c1C	TDP1 cell CPT 23µM, TDP1 cell noCPT 18µM
Cc1c(C(=O)NCc2nnc(-c3ccccc3)o2)oc2c(F)cccc12	TGFb SMAD3 inh inconclusive
CC(C)(C)CC(=O)Nc1nnc2n1CCS2	none (no result: HT1080 IDH1KD tx, HT1080-NT tox)
COc1ccc(C(=O)NCCNc2ccc([N+](=O)[O-])cc2)cc1	TDP1 cell noCPT inconclusive
CCCCN(CCCC)S(=O)(=O)c1ccc(OC)c2ncccc12	TDP1 cell CPT inconclusive, TDP1 cell noCPT inconclusive, TGFb SMAD3 inh inconclusive
Cc1cc2cc(C(c3nnnn3Cc3ccccc3)N3CCc4ccccc43)c(=O)[nH]c2cc1C (configuration not stated)	TDP1 cell CPT inconclusive, TDP1 cell noCPT inconclusive, TGFb SMAD3 inh inconclusive
COc1cccc(-c2cnc3c(NC(C)=O)cc(-c4ccc(S(C)(=O)=O)cc4)cn23)c1	TDP1 cell CPT inconclusive, TDP1 cell noCPT 23µM, HT1080 IDH1KD tx inconclusive, HT1080-NT tox inconclusive
Cc1ccc(F)cc1C(=O)N1CCCCC1c1cc(C(=O)Nc2cccc(C#N)c2)no1 (configuration not stated)	TDP1 cell CPT 29µM, TDP1 cell noCPT 21µM
COc1cccc(/C=N/NC(=O)c2cc(-c3cccn3C)n[nH]2)c1O	TDP1 cell CPT 5.8µM, TDP1 cell noCPT 6.5µM, HT1080 IDH1KD tx inconclusive
Cc1cccc(N2CC(C(=O)Nc3ccc(S(=O)(=O)N4CCCCC4)cc3)CC2=O)c1C (configuration not stated)	TDP1 cell CPT inconclusive, TDP1 cell noCPT inconclusive
CC(=O)N1CCc2cc(Br)cc(S(=O)(=O)NCC3CCCO3)c21 (configuration not stated)	none
O=c1c2oc3ccccc3c2n(Cc2cccc(Cl)c2)c(=O)n1Cc1ccco1	TDP1 cell CPT 16.4µM, TDP1 cell noCPT 16.4µM (no result: HT1080 IDH1KD tx, HT1080-NT tox)
CCN1CCN(CC(=O)Nc2cc3c(cc2C(C)=O)OCO3)CC1	none
CCc1ccc(OCC(=O)Nc2ccc3oc(=O)ccc3c2)cc1	none
CCC[C@H](CN[C@@H](CNC)[C@H](C)O)NCCc1ccc(OC)cc1	none
CCCNC(=O)c1cc2c(c(-c3cccc(-c4ccccc4F)c3)n1)[C@H](CCO)N(C(=O)CC1CC1)C2	TDP1 cell CPT 16µM, TDP1 cell noCPT 16µM, HT1080 IDH1KD tx inconclusive, HT1080-NT tox inconclusive (no result: TGFb SMAD3 inh, HepG2 tox)
COc1cc(/C=C/[N+](=O)[O-])ccc1OC(=O)c1cc2ccccc2oc1=O	TDP1 cell CPT inconclusive, TDP1 cell noCPT 25.9µM
CCc1ccc(C)c(OC(=O)c2cncc(Br)c2)c1	none
Cc1ccc(OCC(=O)N(Cc2ccc(N(C)C)cc2)CC2CCCO2)cc1C (configuration not stated)	TDP1 cell CPT 15µM, TDP1 cell noCPT 15µM (no result: HT1080 IDH1KD tx, HT1080-NT tox)
Cc1cccc(C)c1NC(=O)CNC(=O)C1CC(=O)N(Cc2ccccc2)C1 (configuration not stated)	none
Cc1ccc(CNc2oc(-c3ccco3)nc2C#N)cc1	TDP1 cell noCPT inconclusive
COc1ccc(C2C(C(C)=O)=C(C)N=c3s/c(=C\c4ccco4)c(=O)n32)c(OC)c1 (configuration not stated)	TDP1 cell CPT 8.2µM
COc1cccc(C(=O)CN2C3=NCCCN3c3ccccc32)c1	TDP1 cell CPT 21µM, TDP1 cell noCPT 21µM
CCc1cc2c(cc3c(=O)n(CC(=O)NC(C)C)nc(CC)n32)s1	TDP1 cell CPT inconclusive, TDP1 cell noCPT 16µM (no result: HT1080 IDH1KD tx, HT1080-NT tox)
Cc1ccc(Nc2ccc([N+](=O)[O-])cn2)cc1Cl	TDP1 cell CPT inconclusive, TDP1 cell noCPT inconclusive
Cc1ccc(Cn2c(CCCNC(=O)c3ccco3)nc3ccccc32)cc1	TDP1 cell CPT inconclusive, TDP1 cell noCPT inconclusive (no result: HT1080 IDH1KD tx, HT1080-NT tox)
CCOc1ccc(/C=C/c2nc(C#N)c(NCCCOC)o2)cc1	TDP1 cell CPT 2.3µM, TDP1 cell noCPT 1.5µM, HT1080 IDH1KD tx inconclusive, HT1080-NT tox inconclusive
Cc1cccc(C)c1NS(=O)(=O)c1ccc2c(c1)NC(=O)CO2	none
OC(CN1C2=NCCN2c2ccccc21)c1ccc2c(c1)OCO2 (configuration not stated)	TDP1 cell CPT inconclusive, TDP1 cell noCPT 23µM, HT1080 IDH1KD tx inconclusive, TGFb SMAD3 inh inconclusive, HT1080-NT tox inconclusive
CC(C)c1nc2ccccc2c2nnc(SCC(=O)NCc3ccco3)n12	TDP1 cell CPT 16µM, TDP1 cell noCPT inconclusive
O=C(NCCCCCCNC(=O)OCc1ccccc1)OCc1ccccc1	none
COc1cc(OC)cc(C(=O)NN2CCOCC2)c1	none
NS(=O)(=O)c1cc(C(=O)N=Nc2c(O)[nH]c3ccccc23)ccc1Cl	TDP1 cell CPT inconclusive, TDP1 cell noCPT 18µM
Cc1cc(C(=O)NC2CCCc3c2cnn3-c2ccc(C(C)(C)C)cc2)n[nH]1 (configuration not stated)	TDP1 cell CPT 21µM, TDP1 cell noCPT 12µM
Cc1cc(C)cc(C(=O)NCC(=O)N2CCN(C(c3ccccc3)c3ccccc3)CC2)c1	TDP1 cell CPT inconclusive, TDP1 cell noCPT 18µM, HT1080 IDH1KD tx inconclusive, HT1080-NT tox inconclusive
Cc1cccc(C)c1OCc1cc(C(=O)N2CCN(C3CCCC3)CC2)no1	TDP1 cell CPT inconclusive, TDP1 cell noCPT inconclusive
COC(=O)C1=C(C)NC(=O)/C1=C\c1ccco1	none
O=c1c2c3n(c(=S)nc2[nH]n1-c1ccccc1)CCCCC3	HT1080 IDH1KD tx inconclusive
Cc1cc(C)cc(NC(=O)c2cccn2-c2ncc(C(F)(F)F)cc2Cl)c1	TDP1 cell CPT inconclusive, TDP1 cell noCPT inconclusive
Cc1ccc(NS(=O)(=O)c2ccccc2Cl)c2c1CC(C)(C)O2	TDP1 cell CPT 20µM, TDP1 cell noCPT 14µM
CC(=O)c1sc(NC(=O)c2c(-c3ccccc3)c(-c3ccccc3)nn(C)c2=O)nc1C	TDP1 cell CPT 0.41µM, TDP1 cell noCPT 0.52µM (no result: HT1080 IDH1KD tx, HT1080-NT tox)

Bioassay records from PubChem.
